In PubChem BioAssay AID743287 (Broad Institute, 2014) one finds activation data, which are given here for 23 compounds.

The structures appear in SMILES notation. The whole screen tested about 370,000 compounds, of which about 2,300 (0.62%) were called active. This excerpt belongs to a sample that is enriched for actives. Unmarked numbers belong to inactive results.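 The calls were made as follows: active = lowest replicate activation of at least 40%, so every replicate reaches that level; inactive = the rest.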

The nature of the assay: GLuc luminescence reporter in INS-1E cells, primary screen for activators of glucose-dependent secretion of insulin (AID 743287).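 Also: 0% = median of neutral control wells and 100% = median of IBMX positive control wells.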 The conditions noted are these: INS-1E GLuc reporter insulin secretion, 2-3 h, at 16.6 µM, active compounds read high.
`CO[C@H]1CN(C)C(=O)c2ccc(NC(=O)C3CCCC3)cc2OC[C@@H](C)NC[C@@H]1C`: the activation is -7.48%.

With `CCCCc1c(-c2ccc(Cl)cc2)ncn1CCc1ccccc1OC`, the activation was -9.43%.

As for `C[C@@H]1CN([C@H](C)CO)C(=O)c2cccc(NC(=O)CCCCCC(=O)Nc3ccccc3N)c2O[C@H]1CN(C)CC1CCCCC1`, the activation was -3.22%. As for `CC(=O)Nc1cc(-c2cccc(CO)c2)cn2c(-c3cccc(C(F)(F)F)c3)cnc12`, the activation is -3.82%. On to `c1ccc(CCN2CN=C(Nc3nc4ccccc4o3)NC2)cc1`, for which the activation was -24.2%. `CNC[C@H]1Oc2ccccc2CC(=O)N(C)C[C@H]1C`: the activation was 13.7%. Regarding `COc1ccc2c3c([nH]c2c1)[C@@H](CO)N(C(=O)NC(C)C)CC31CN(C(=O)C2CCCC2)C1`, the activation was 3.69%. With `COc1ccc(C#Cc2cnc3c(c2)C(=O)N([C@H](C)CO)C[C@@H](C)[C@H](CN(C)C(=O)Nc2cccc(OC)c2)O3)cc1` the figure was 6.97%; with `O=C(C[C@H]1CC[C@H](NC(=O)c2ccncc2)[C@H](CO)O1)Nc1ccccc1`, 22%; with `C[C@@H]1CN([C@@H](C)CO)C(=O)c2cc(/C=C/c3ccccc3)cnc2O[C@H]1CN(C)C(=O)C1CCC1`, -16.6%. As to `COc1ccc(-c2cnc3c(c2)C(=O)N([C@@H](C)CO)C[C@@H](C)[C@H](CN(C)C(=O)C2CCCCC2)O3)cc1`, the activation was -13.6%. On to `CCCc1cc(-c2nc(-c3ccc(C)cc3)cs2)ccn1`, for which the activation was 90.4% (active).

As for `COc1ccccc1CCn1cnc(-c2ccccc2)c1C(C)C`, the activation is 40.3%.

For `O=C(Cc1cccnc1)N1CC(=O)N2[C@@H](CO)[C@@H](c3ccc(C#CC4CCCCC4)cc3)[C@@H]2C1`, the activation was -3.29%. With `C=CCn1cc(Cl)cc(C(=O)Nc2ccccc2)c1=O` the figure was 98.4% (active); with `COc1ccc2c3c([nH]c2c1)[C@@H](CO)N(C(=O)C1CC1)CC31CCN(C(=O)c2ccncc2)CC1`, 1.51%.

On to `O=C(C[C@H]1C[C@H]2c3cc(NC(=O)NC4CCCC4)ccc3O[C@H]2[C@@H](CO)O1)NCc1ccc(-c2ccccc2)cc1`, for which the activation is -0.703%.

`O=C(CN(CC1CCCO1)C(=O)CNS(=O)(=O)c1ccc(F)cc1)NCc1ccco1` (stereo not drawn): the activation is 16.2%. Consider `Cc1ccc(/C=N/NC(=O)COc2ccccc2-c2ccccc2)cc1`, for which the activation is 267% (active). The same measure for `CN(C)C(=O)[C@@H]1[C@@H](CO)[C@@H]2Cn3c(cccc3=O)[C@H]1N2C(=O)c1ccc(F)cc1`: 7.45%; for `C[C@@H]1CN([C@H](C)CO)S(=O)(=O)c2ccc(-c3ccccc3)cc2O[C@@H]1CN(C)CC1CC1`: 10.8%. The same measure for `CCOC(=O)c1sc2nc(C)nc(Nc3ccc(OC)c(OC)c3)c2c1C`: 15.4%. `COC(=O)C1=C(C)NC(=S)NC1c1ccc(OC)cc1` (stereo not drawn): the activation was 140% (active).
